Source: PubChem (National Center for Advancing Translational Sciences (NCATS))
ALDH1A1 block: qHTS Assay for Inhibitors of Aldehyde Dehydrogenase 1 (ALDH1A1); Aldehyde dehydrogenase 1A1 (Homo sapiens), P00352; Purified ALDH1A1, NADH fluorescence, propionaldehyde substrate; Potency, µM (series often up to 75.3 µM), for the others: top-dose activity, negative = inhibition, most hits filed as inhibitors; 220,000 compounds, 7.3% hits; AID 1030, 2008;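 further: potency means the concentration at half of the fitted maximal effect; plate controls were no enzyme wells and a reference inhibitor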
Target sequence (P00352 whole entry, looked up): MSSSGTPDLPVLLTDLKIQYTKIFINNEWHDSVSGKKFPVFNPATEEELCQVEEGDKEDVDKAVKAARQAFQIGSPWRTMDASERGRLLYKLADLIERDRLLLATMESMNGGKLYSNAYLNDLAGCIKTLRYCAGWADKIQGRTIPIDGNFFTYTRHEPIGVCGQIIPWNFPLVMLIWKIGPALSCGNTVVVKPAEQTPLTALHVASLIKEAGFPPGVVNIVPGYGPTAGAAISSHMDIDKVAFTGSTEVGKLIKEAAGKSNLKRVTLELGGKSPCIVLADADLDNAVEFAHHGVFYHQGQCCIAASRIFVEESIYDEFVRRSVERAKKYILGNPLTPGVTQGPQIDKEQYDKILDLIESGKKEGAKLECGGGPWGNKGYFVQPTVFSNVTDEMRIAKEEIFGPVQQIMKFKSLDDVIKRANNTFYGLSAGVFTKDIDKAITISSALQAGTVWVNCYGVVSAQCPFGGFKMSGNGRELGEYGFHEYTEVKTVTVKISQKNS
HPGD inh: qHTS Assay for Inhibitors of HPGD (15-Hydroxyprostaglandin Dehydrogenase); purified HPGD, NADH fluorescence kinetic, PGE2 substrate; 15-hydroxyprostaglandin dehydrogenase [NAD(+)] (Homo sapiens), P15428; 150,000 compounds, 4.3% hits; Potency, µM, for inactives: at the top dose activity change, negative = inhibition, actives largely listed as inhibitors; further: potency means the concentration at half of the fitted maximal effect
Target sequence (P15428 whole entry, looked up): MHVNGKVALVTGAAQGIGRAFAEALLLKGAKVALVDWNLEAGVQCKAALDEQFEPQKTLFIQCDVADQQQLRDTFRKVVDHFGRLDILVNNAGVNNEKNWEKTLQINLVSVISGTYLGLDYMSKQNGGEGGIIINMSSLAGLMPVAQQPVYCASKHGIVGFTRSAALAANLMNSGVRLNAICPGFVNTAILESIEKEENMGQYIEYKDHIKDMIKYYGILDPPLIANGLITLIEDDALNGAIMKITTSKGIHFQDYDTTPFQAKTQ
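20 nM HPGD preincubated 15 min at room temperature with compound in 50 mM Tris-HCl pH 8, 0.01% Tween 20. Started with 1 mM NAD+ and 30 uM prostaglandin E2; NADH fluorescence (360/450 nm) read 5 times over 30-s intervals, last minus first.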
IMPase inh: qHTS Assay for Identifying the Cell-Membrane Permeable IMPase Inhibitors; Inositol monophosphatase 1 (Rattus norvegicus), P97697; CHO-M1 cells, IP1 accumulation, HTRF TR-FRET ratio; inhibition (IP1 accumulation), % at 46.1 µM; 120,000 tested, under 10 active; AID 901, 2007; active means well fitted curve in the direction sought with a large enough effect in the signal ratio, not every such curve was filed as active; inconclusive means small, poorly fitted or top-dose-only effect, or a change in a side signal; inactive means no such curve, though single readings can be large or run the other way; the % refers to the signal ratio;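 further: cells stimulated with carbachol in lithium chloride buffer; plate controls were DMSO basal wells for no effect and reference inhibitor wells for full effect; higher means more IMPase inhibition seen as more IP1 and lower FRET ratio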
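Elevated IP1 in lysates lowers TR-FRET signal (665/620 ratio and 620 channel reported). Cells were CHO-M1, given carbachol (50 uM as added) plus 50mM LiCl, pH 7.4, 30 min, 37C; compounds titrated up to 46 uM; AC50 by Hill equation.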
Luc counter: Counterscreen for Luciferase (Kinase-Glo TM) Inhibition. Luciferin 4-monooxygenase (Photuris pensylvanica), Q27757. Kinase-Glo luciferase, ATP luminescence, 8 min. Potency, µM (doses to about 38.3 µM), for the others: at the top dose activity change, negative = inhibition, most hits filed as inhibitors. 200,000 compounds, 0.28% hits; active means well fitted inhibition curve with a large enough effect; inconclusive means small, poorly fitted or top-dose-only effect; further: potency means the concentration at half of the fitted maximal effect; nearly all actives have a fitted effect of over 60% in size
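Substrate mix (final 50 mM imidazole pH 7.2, 50 mM KCl, 7 mM MgCl2, 10 uM ATP, 0.01% Tween 20, 0.05% BSA) plus pin-tool compound, then Kinase-Glo detection mix; 8 min ambient, luminescence read.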
PNC assembly inh: High Content Assay for Compounds that inhibit the Assembly of the Perinucleolar Compartment | AID 2417, 2010 | activity change (PNC), negative = inhibition, % at 10 µM | 140,000 compounds, 3.1% hits | PC3M PTB-GFP, PNC prevalence imaging, 16 h; hits give low values;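 active means readout at or below -70, meaning at least 70% loss of cells showing the perinucleolar compartment, a nuclear body marking cancer cells; inconclusive means readout between -30 and a set limit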;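 further: plate controls were DMSO wells for no effect and camptothecin positive control wells for full effect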
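Compounds are pinned in duplicate onto adhered PC3M cells stably expressing GFP-tagged PTB and incubated 16 h at 37 C. Cells are then fixed, nuclei stained with Hoechst, and PNC-positive cells counted.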
Lamin A splicing: qHTS Assay for Modulators of Lamin A Splicing; HeLa LMNA splicing GFP/RFP minigene ratio, 48 h; AID 1487, 2009; Potency, µM (highest dose often 46.1 µM), without a hit: top-dose ratio change, negative = inhibition, usual class: inhibitors; 200,000 compounds, 0.01% hits; active means well fitted inhibition curve with a large enough effect in the signal ratio, with a control signal flat, not every such curve was filed as active; inconclusive means small, poorly fitted or top-dose-only effect, or effect the other way, or a change in a side signal; the % refers to the signal ratio; further: potency means the concentration at half of the fitted maximal effect
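S3 HeLa stable clones carrying a lamin A-EGFP splicing minigene plus DsRed2 were seeded at 600 cells/well in Opti-MEM with 2% FBS, pin-dosed and incubated 48 h at 37°C. Acumen cytometry (488 nm) gave the GFP/RFP total-intensity ratio.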
* hit, by the source's call; u = inconclusive; x = no result shown; [ ] = dose if it differs, or a comment. An excerpt weighted towards active compounds, which were near 10% of everything screened. Unless noted, the call rests on the fitted dose curve; in most records, active means well fitted inhibition curve with a large enough effect (not every such curve was filed as active); inconclusive means small, poorly fitted or top-dose-only effect, or another doubt; inactive means no such curve, though single readings can be large or run the other way. Unless noted, on the % scale 0 is the no-effect control and ±100 the full control effect.

SMILES | ALDH1A1 block | HPGD inh | IMPase inh | Luc counter | PNC assembly inh | Lamin A splicing
COC(=O)c1c(NC(=S)Nc2ccc(F)cc2[N+](=O)[O-])sc2c1CCCCC2 | 4µM* | x | -6 | x | 7 | 6%
CN1C[C@@H](C(=O)N[C@]2(C)O[C@]3(O)[C@H]4CCCN4C(=O)[C@H](Cc4ccccc4)N3C2=O)C[C@H]2c3cccc4[nH]cc(c34)C[C@@H]21 | x | x | 6 | x | x | x
CCn1c2ccccc2c2cc(NC(=O)c3cc(OC)c(OC)c(OC)c3)ccc21 | u | u | 5 | -2% | u | u
O=C(Nc1ccon1)c1ccc2c(c1)OCO2 | -10% | 18µM* | u | -9% | u | -12%
CC(C)COC(=S)Nc1ccccc1 | 25µM* | 11µM* | 0 | 6% | 3 | 8%
O=C(N/N=C/c1ccc(Cl)cc1Cl)c1n[nH]c2c1CCCC2 | 12% | -6% | x | -1% | -84* | u
Cc1ccc2nc(-c3cccc(S(=O)(=O)N(C)C)c3)cn2c1 | u | u | 2 | -13% | -20 | -4%
COc1ccccc1C(=O)NC(=S)Nc1cc(C(=O)O)ccc1C | 14µM* | x | x | 4% | x | x
CCOC(=O)OCC1OC(c2ccccc2)C=CC1Oc1ccc(F)cc1C (stereo not given) | 6%[13.5 µM] | x | x | x | x | x
CCOc1ccc(-c2nnn(CC(=O)NCc3ccco3)n2)cc1OCC | -1% | -8% | -14 | -3% | -100* | 1%
Cc1ccnc(NC(c2ccccc2O)c2oc(CO)cc(=O)c2O)c1 (stereo not given) | 13µM* | x | x | -1% | x | x
CS(=O)(=O)Nc1ccc(C(=O)Nc2ccc(S(=O)(=O)N3CCCC3)cc2)cc1 | 25µM* | x | x | -1% | x | -15%[9.22 µM]
COc1cccc(-n2ccnc2SCC(=O)Nc2cccc3ccccc23)c1 | x | x | x | x | x | -18%[46 µM]
O=C(O)c1ccc(CSc2nc3ccccc3o2)cc1 | 10% | 28µM* | 6 | -4% | -2 | 7%
O=C(NCc1ccco1)c1cc2nc(C3CC3)cc(C(F)(F)F)n2n1 | u | 18µM* | 2 | 6% | 2 | u
C[C@H]1C=C2C=C[C@H](C)[C@H](CC[C@@H]3C[C@@H](O)CC(=O)O3)[C@H]2[C@@H](OC(=O)[C@@H](C)CCO)C1 | u | -9% | 4 | 1% | x | x
C/C(=N/NC(=O)CSc1nc2ccccc2s1)c1ccncc1 | 20µM* | x | x | x | x | x
CCCn1c2ccc(F)cc2c2nnc(NN)nc21 | 4.5µM* | x | x | -2% | x | u
COc1ccc(CNC(=O)C(=O)NCC(c2ccco2)S(=O)(=O)c2ccc(Cl)cc2)cc1 (stereo not given) | x | x | x | x | x | -2%[46 µM]
COc1cc(NCCCC(C)N)c2ncccc2c1 (stereo not given) | 22µM* | -17% | 15 | -6% | -20 | 3%
CCOc1cc(S(=O)(=O)Nc2ccc(Cl)cn2)ccc1F | 2% | -8% | 1 | -1% | -27 | -7%
CCC(=O)N1CCN(c2ccccc2NC(=O)Cc2ccc(Cl)cc2)CC1 | -6% | -12% | 18 | 0% | u | 2%
Cc1ccc(-c2nc3ccccc3[nH]2)cc1NC(=S)NC(=O)c1ccccc1Br | 28µM* | -15% | -1 | -2% | 34 | 9%[0.0737 µM]
CC(C)C[C@@H](CC(=O)N[C@@H](CCC(=O)O)CC(=O)O)NC(=O)[C@@H]1CCCC[C@H]1NC(=O)C[C@@H](NC(=O)C[C@H](Cc1ccccc1)NC(=O)[C@@H]1CNCC[C@H]1N)C(C)C | 1% | -7% | x | 1% | x | x
O=C(NC1CCCCC1)N1CCc2ccccc2C1 | -5% | x | x | 0% | x | 3%[46 µM]
SMILES | ALDH1A1 block | HPGD inh | IMPase inh | Luc counter | PNC assembly inh | Lamin A splicing
CN(C#N)c1nc(Cl)nc(Nc2cccc(Cl)c2)n1 | 4µM* | -21% | 9 | 2% | u | -15%
COCOc1ccc(Br)cc1C(=O)[C@H]1O[C@H]1c1cccc(OC)c1 | 1%[13.5 µM] | x | x | x | x | x
Cc1cccc(NC(=O)c2ccc(N(Cc3ccccc3)S(C)(=O)=O)cc2)c1 | x | x | 1 | x | x | x
O=C(CSc1nnc(-c2ccc(Br)o2)n1Cc1ccccc1)c1ccccc1F | u | 32µM* | 1 | 0% | u | 3%
Fc1cccc(NCc2ccccc2-c2nnc(-c3ccccc3Cl)o2)c1 | x | x | 5 | x | x | x
Cc1ccc(S(=O)(=O)/N=C(/NC(=S)Nc2cccc(C)c2)c2ccccc2)cc1 | 13µM* | 20µM* | -6 | -6% | 8 | -3%
Cc1cccc(-n2c(C)cc(/C=C3\C(=N)N4N=C(CC(C)C)SC4=NC3=O)c2C)c1 | u | u | x | -4% | 34 | 13%
COc1ccc(/C=C2\SC(N3CCc4ccccc4C3)=NC2=O)cc1 | u | u | x | -3% | u | 3%
CCOC(=O)c1sc(NCC2CCCO2)nc1C (stereo not given) | -4% | 13µM* | 4 | 2% | -8 | -5%
CC(C)(C)C1CCC(=NNC(=O)c2ccccc2-n2cccc2)CC1 (stereo not given) | 5µM* | -14% | 11 | 2% | 16 | -18%
Cc1cc(NC(=O)c2ccc(Cl)cc2Cl)n(CCC#N)n1 | -1% | x | x | 1% | x | 9%[46 µM]
COC(=O)c1ccc(C2C(C(=O)OC(C)C)=C(C)N=C3SCCC(=O)N32)cc1 (stereo not given) | -9% | -15% | 7 | -1% | -90* | 9%
Nc1ncnc2c1ncn2[C@@H]1O[C@H](COP(=O)(O)OP(=O)(O)O)[C@@H](O)[C@H]1O | 1% | -4% | -2 | 5µM* | x | x
COc1cccc(-c2csc(N3CCN(C(=S)Nc4ccccc4C)CC3)n2)c1 | u | x | x | 0% | x | u
C[C@@H](C(=O)O)c1ccc(C[C@@H]2CCCC2=O)cc1 | x | x | 3 | x | x | x
COc1ccc(C)cc1-n1nnnc1SCC1CCCO1 (stereo not given) | 13µM* | -13% | 3 | -2% | 49 | 26%
COc1cc(C(=O)N/N=C(\C)Cc2ccccc2)cc(OC)c1OC | 20µM* | -1% | 5 | 6% | 32 | u
C/C(=C\C(=O)c1cccnc1)Nc1ccc(O)cc1 | u | 16µM* | -5 | -3% | 5 | 18%
O=C1NCCCC2c3c(cc(Br)c(O)c3Br)OC12N1CCCCC1 (stereo not given) | 7.9µM* | 13µM* | 9 | -3% | 6 | 3%
